Test [1] in a line: NCI Yeast Anticancer Drug Screen. Data for the rad50 strain (AID 155).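 Further: 0% = growth of vehicle-only cultures of the same strain.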 Particulars: S. cerevisiae rad50 strain growth inhibition, hits give high values. The gist of the method:
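Vehicle-treated cultures provide the reference for the growth inhibition reported for compound-exposed, repair-deficient yeast.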

A short description of test [2]: NCI Yeast Anticancer Drug Screen. Data for the sgs1 mgt1 strain (AID 161).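 Further: 0% = growth of cultures given vehicle only.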 Particulars: S. cerevisiae sgs1 mgt1 strain, hits give high values. The gist of the method: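 Growth of a repair-deficient yeast mutant was monitored after compound treatment and expressed as inhibition relative to vehicle-treated cultures.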
A short description of test [3]: NCI Yeast Anticancer Drug Screen. Data for the cln2 rad14 strain (AID 165).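 Further: 0% = growth equal to vehicle treated cultures.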 Conditions: S. cerevisiae cln2 rad14 strain, hits give high values. A digest of the protocol: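 Readout is yeast growth inhibition versus vehicle-treated controls, using a strain with cln2 and rad14 alterations exposed to compound.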
Test [4] is described as follows: NCI Yeast Anticancer Drug Screen. Data for the bub3 strain (AID 167). Particulars: S. cerevisiae bub3 mutant strain, hits give high values. The gist of the method:
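Mutant yeast screening strain plus compound; vehicle-treated cultures serve as the 0% inhibition reference.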

The nature of test [5]: NCI Yeast Anticancer Drug Screen. Data for the mlh1 rad18 strain (AID 175). Particulars: S. cerevisiae mlh1 rad18 strain growth inhibition, hits give high values. The gist of the method:
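Genetically defined yeast (DNA repair-deficient) exposed to compounds; growth inhibition determined relative to vehicle.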

The nature of test [6]: NCI Yeast Anticancer Drug Screen. Data for the mec2-1 strain (AID 157). Conditions: S. cerevisiae mec2-1 strain, hits give high values. A digest of the protocol:
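Mutant yeast (mec2-1) grown with compound; growth inhibition relative to vehicle control reported.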

The mark [7] stands for this setting: at 5.0 µM (retest, dose inferred, filed as 0.5).
Setting [8] is: at 50.0 µM (retest, dose inferred, filed as 5.0).

SMILES strings stand for the structures. Several values for one entry are separate records, joined by “and”; a condition that tells them apart may be missing. Identical values can stand only once. The panel holds about 79,000 compounds, 15% with a hit somewhere; the sample as a whole holds those more often. Values without a mark were called inactive. Activity calls are given as the source filed them. No stated cut-off is given here; in the data, active means growth inhibition above about 70%; inactive means the rest.

For the molecule `CC1N(O)C(c2ccccc2)C(c2ccccc2)=[N+]1[O-]` (stereo unspecified), the growth inhibition in test [1] (setting [7]) is 16%; in test [1] (setting [8]) it was 25%; in test [1] (at 50.0 µM) it was -5.7%; in test [2] (setting [7]), 16%; in test [2] (setting [8]), 26%; in test [2] (at 50.0 µM), -20.4%. Besides, the growth inhibition in test [3] (setting [7]) is 22%; in test [3] (setting [8]), 17%; in test [3] (at 50.0 µM), 8.8%; in test [4] (setting [7]), 22%; in test [4] (setting [8]), 26%; in test [4] (at 50.0 µM) it was -20.9%. The values for the growth inhibition in test [5] (setting [7]), in test [5] (setting [8]) and in test [5] (at 50.0 µM) were 13%, 22% and -37.4%, respectively.

Regarding `COc1ccc(-c2c(-c3ccccc3)c(C)nc3[nH]c(=S)[nH]c(=S)c23)cc1OC`, the growth inhibition was -4% in test [1] (setting [7]); 69% in test [1] (setting [8]); 92.2% (active) in test [1] (at 50.0 µM); -2% in test [6] (setting [7]); 58% in test [6] (setting [8]); 92.8% (active) in test [6] (at 50.0 µM). Besides, the growth inhibition was 7% in test [3] (setting [7]); 81% (active) in test [3] (setting [8]); 93.2% (active) in test [3] (at 50.0 µM); 0% in test [4] (setting [7]); 91% (active) in test [4] (setting [8]); 69.8% in test [4] (at 50.0 µM). The results for the growth inhibition in test [5] (setting [7]), in test [5] (setting [8]) and in test [5] (at 50.0 µM) were -30%, 79% (active) and 94.9% (active), respectively.

`C=C1C(=O)OC2/C=C(\C(=O)O)CC/C=C(\C)CC(OC(=O)/C=C(\C)CC)C12` (stereo unspecified): the growth inhibition in test [1] (setting [7]) was -1%; in test [1] (setting [8]) it was 79% (active); in test [1] (at 50.0 µM) it was 94% (active); in test [2] (setting [7]) it was -1%; in test [2] (setting [8]), 79% (active); in test [2] (at 50.0 µM), 77.1% (active). The growth inhibition in test [3] (setting [7]) is -19%; in test [3] (setting [8]), 69%; in test [3] (at 50.0 µM), 69.8%; in test [4] (setting [7]), -7%; in test [4] (setting [8]), 84% (active); in test [4] (at 50.0 µM) it was 84.2% (active). Also, the figures for the growth inhibition in test [5] (setting [7]), in test [5] (setting [8]) and in test [5] (at 50.0 µM) were -4%, 93% (active) and 77.1% (active), respectively.

Turning to `Cc1c(-c2ccccc2)ccnc1/C=N/NC(=S)NCCc1ccccc1`, the growth inhibition in test [1] (setting [7]) was 49%; in test [1] (setting [8]), 77% (active); in test [1] (at 50.0 µM) it was 76.3% (active); in test [6] (setting [7]), 52%; in test [6] (setting [8]), 85% (active); in test [6] (at 50.0 µM), 76.3% (active). For the same molecule, the growth inhibition in test [3] (setting [7]) was 42%; in test [3] (setting [8]), 80% (active); in test [3] (at 50.0 µM), 70%; in test [4] (setting [7]), 55%; in test [4] (setting [8]), 84% (active); in test [4] (at 50.0 µM), 77.7% (active). The growth inhibition is 49% in test [5] (setting [7]), 80% (active) in test [5] (setting [8]) and 74% (active) in test [5] (at 50.0 µM).

Turning to `C=CCOCCC=O`, the growth inhibition was 7% in test [1] (setting [7]); 38% in test [1] (setting [8]); 45.4% in test [1] (at 50.0 µM); 3% in test [6] (setting [7]); 5% in test [6] (setting [8]); 14.2% in test [6] (at 50.0 µM). For the same molecule, the growth inhibition in test [2] (setting [7]) was 2%; in test [2] (setting [8]) it was 4%; in test [2] (at 50.0 µM), 36%; in test [4] (setting [7]), 4%; in test [4] (setting [8]), -3%; in test [4] (at 50.0 µM), 47.7%. For the same molecule, the growth inhibition in test [5] (setting [7]) is 4%; in test [5] (setting [8]), 11%; in test [5] (at 50.0 µM), 54.6%.

`Oc1ccc(C2CCc3ccccc32)cc1` (stereo unspecified): the growth inhibition in test [1] (setting [7]) was -6%; in test [1] (setting [8]) it was 98% (active); in test [1] (at 50.0 µM), 99.6% (active); in test [2] (setting [7]), -7%; in test [2] (setting [8]) it was 98% (active); in test [2] (at 50.0 µM), 99.1% (active). Also, the growth inhibition in test [3] (setting [7]) was -11%; in test [3] (setting [8]) it was 98% (active); in test [3] (at 50.0 µM), 99.3% (active); in test [4] (setting [7]), -28%; in test [4] (setting [8]), 94% (active); in test [4] (at 50.0 µM) it was 99.5% (active). Besides, the figures for the growth inhibition in test [5] (setting [7]), in test [5] (setting [8]) and in test [5] (at 50.0 µM) were -7%, 98% (active) and 99.4% (active), respectively.

Take `COC(=O)C1C(c2ccccc2)=N[C@@H](c2ccccc2)[C@H]1C(=O)OC` (stereo partly specified): the growth inhibition in test [1] (setting [7]) was 2%; in test [1] (setting [8]) it was -3%; in test [1] (at 50.0 µM), 17.4%; in test [2] (setting [7]) it was 9%; in test [2] (setting [8]) it was 3%; in test [2] (at 50.0 µM), 17.1%. The growth inhibition in test [3] (setting [7]) is 6%; in test [3] (setting [8]), 7%; in test [3] (at 50.0 µM), 23.2%; in test [4] (setting [7]), 6%; in test [4] (setting [8]), 32%; in test [4] (at 50.0 µM) it was 3.55%. Besides, the growth inhibition was 1% in test [5] (setting [7]), 0% in test [5] (setting [8]) and 76.7% (active) in test [5] (at 50.0 µM).

For the molecule `Cc1ccc2c(c1)C1C(CC2)C2C(=O)OC(=O)C2C2CCc3ccc(C)cc3C21` (stereo unspecified), the growth inhibition was 35% in test [1] (setting [7]); 97% (active) in test [1] (setting [8]); 35.4% in test [1] (at 50.0 µM); 21% in test [6] (setting [7]); 98% (active) in test [6] (setting [8]); 14.3% in test [6] (at 50.0 µM). For the same molecule, the growth inhibition is 6% in test [2] (setting [7]); 99% (active) in test [2] (setting [8]); 1.35% in test [2] (at 50.0 µM); 19% in test [4] (setting [7]); 97% (active) in test [4] (setting [8]); 10.3% in test [4] (at 50.0 µM). Besides, the growth inhibition was 29% in test [5] (setting [7]), 98% (active) in test [5] (setting [8]) and 38.4% in test [5] (at 50.0 µM).

For the molecule `CC1C2CCC3C4CC=C5CC(N(C)C)CCC5(C)C4CCC32CN1C` (stereo unspecified), the growth inhibition in test [1] (at 50.0 µM) is -9.65% and 13.9% and -0.1%; in test [6] (at 50.0 µM), -3.8% and 1% and -6.15%; in test [2] (at 50.0 µM), -8% and 7.6% and -3.15%; in test [3] (at 50.0 µM), 7.25% and 0.15% and 30.5%; in test [4] (at 50.0 µM) it was -6.35% and 18.9% and 33.6%; in test [5] (at 50.0 µM) it was 9.35% and 23.6% and -7.35%.

`C#CCN(N=O)C(=O)NCCCC(NC(C)=O)C(=O)NCc1ccccc1` (stereo unspecified): the growth inhibition was -4% in test [1] (setting [7]); 19% in test [1] (setting [8]); 78.9% (active) in test [1] (at 50.0 µM); -26% in test [6] (setting [7]); -10% in test [6] (setting [8]); -5.35% in test [6] (at 50.0 µM). Also, the growth inhibition is 3% in test [2] (setting [7]); 36% in test [2] (setting [8]); 43.6% in test [2] (at 50.0 µM); 6% in test [4] (setting [7]); 26% in test [4] (setting [8]); -13.6% in test [4] (at 50.0 µM). For the same molecule, the growth inhibition was -2% in test [5] (setting [7]), 42% in test [5] (setting [8]) and 25.8% in test [5] (at 50.0 µM).

`Cc1cc(O)c(C(=O)/C=C/c2cccnc2)c(=O)[nH]1`: the growth inhibition in test [1] (setting [7]) was -13%; in test [1] (setting [8]) it was 79% (active); in test [1] (at 50.0 µM), 68.9%; in test [2] (setting [7]), -5%; in test [2] (setting [8]), 92% (active); in test [2] (at 50.0 µM) it was 84.8% (active). Further, the growth inhibition in test [3] (setting [7]) is 9%; in test [3] (setting [8]) it was 70% (active); in test [3] (at 50.0 µM) it was 16.3%; in test [4] (setting [7]), -16%; in test [4] (setting [8]), 89% (active); in test [4] (at 50.0 µM) it was 78.8% (active). In addition, the growth inhibition in test [5] (setting [7]) was 8%; in test [5] (setting [8]), 91% (active); in test [5] (at 50.0 µM), 93% (active).

Consider `COc1ccc(C2=Nc3cc(C)c(C)cc3NC(c3ccccc3)C2)cc1` (stereo unspecified), for which the growth inhibition is 11% in test [1] (setting [7]); 11% in test [1] (setting [8]); 43.2% in test [1] (at 50.0 µM); 21% in test [2] (setting [7]); 21% in test [2] (setting [8]); 66.9% in test [2] (at 50.0 µM). Moreover, the growth inhibition in test [3] (setting [7]) is 1%; in test [3] (setting [8]), 1%; in test [3] (at 50.0 µM), 9.5%; in test [4] (setting [7]) it was 35%; in test [4] (setting [8]) it was 35%; in test [4] (at 50.0 µM), 74.7% (active). The growth inhibition was 19% in test [5] (setting [7]), 19% in test [5] (setting [8]) and 51% in test [5] (at 50.0 µM).

As to `O=C1c2ccccc2-c2nc3ncccc3cc21`, the growth inhibition was 27% in test [1] (setting [7]); 93% (active) in test [1] (setting [8]); 95.7% (active) in test [1] (at 50.0 µM); 4% in test [2] (setting [7]); 78% (active) in test [2] (setting [8]); 42.2% in test [2] (at 50.0 µM). Besides, the growth inhibition in test [3] (setting [7]) is 6%; in test [3] (setting [8]), 63%; in test [3] (at 50.0 µM) it was 57.9%; in test [4] (setting [7]), 4%; in test [4] (setting [8]), 57%; in test [4] (at 50.0 µM) it was 79.4% (active). Also, the growth inhibition in test [5] (setting [7]) was -5%; in test [5] (setting [8]) it was 88% (active); in test [5] (at 50.0 µM), 71.4% (active).
